High-throughput results deposited in PubChem by several laboratories.
PLCg1 inh = PLC-gamma1 (human) inhibition, primary screen; 370,000 tested, 0.84% active; AID 720700; purified PLC-gamma1, fluorogenic substrate, fluorescence; inhibition, % at 12.2 µM; P19174
FAS TE block = inhibitors of human fatty acid synthase thioesterase domain; recombinant FAS-TE, OMFH fluorogenic substrate, fluorescence endpoint; 360,000 tested, 0.67% active; inhibition, % at 15 µM; P49327;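 active means compounds whose normalised, plate-corrected inhibition of enzyme fluorescence in the single-dose primary screen is 50% or more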;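 further: 0% = DMSO with enzyme and 100% = substrate without enzyme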
H9c2 protect = myocardial damage modulation in H9c2 cells; protection from H2O2 cell death, % at 20 µM; AID 588492; 360,000 tested, 0.63% active; H9c2 cardiomyocytes, H2O2 injury protection, ATPLite, 2 h;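 active means compounds giving at least 50% protection of heart cells from peroxide-induced death in the single-dose screen, raw or plate-pattern-corrected value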;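 further: 0% = DMSO wells with peroxide and 100% = DMSO wells without peroxide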
PLC-beta3 inh = inhibitors of human phospholipase C beta3; inhibition, % at 12.2 µM; 370,000 tested, 0.18% active; Q01970; Purified PLC-beta3, fluorogenic substrate, fluorescence; in the data active means inhibition above about 11%;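 further: 0% = median of compound wells on plate and 100% = full blocker control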
PLCgamma1 ctr = PLC-gamma1 inhibition, counter-screen for PLC-beta3 hits | shares compounds with PLCg1 inh | purified PLC-gamma1, fluorogenic substrate, fluorescence | inhibition, % at 12.3 µM | 3,300 tested, 3.1% active | AID 743258
PLCbeta3 conf = human PLC-beta3 inhibition, confirmation; shares compounds with PLCg1 inh; purified PLC-beta3, fluorogenic substrate fluorescence; inhibition, % at 12.3 µM; 3,300 tested, 1% active; in the data active means inhibition above about 11%
An asterisk follows results filed as active. The list is not random: actives were taken first. Their share in the collection is about 2.2%. Unless noted, no stated cut-off is given here; in the data, active means inhibition above about 9.5%; inactive means the rest.

Screening Cc1ccc(OCCOc2cccc(C=C3C(=O)NC(=O)NC3=O)c2)cc1 returned PLCg1 inh 11*, FAS TE block 5, H9c2 protect -7, PLC-beta3 inh -3, PLCgamma1 ctr -6 and PLCbeta3 conf -2.
Cc1cc(C)cc(OCCOc2cccc(C=C3C(=O)NC(=O)NC3=O)c2)c1 was read as PLCg1 inh -5, FAS TE block 9, H9c2 protect -3 and PLC-beta3 inh -10.
`O=[N+]([O-])/C=C/c1c(Cl)cccc1Cl` gave PLCg1 inh 6, FAS TE block -4, H9c2 protect -21 and PLC-beta3 inh -11.
`O=C1NCN(c2ccccc2)C12CCN(C(CCc1ccccc1)c1nnnn1C1CCCC1)CC2` (centres undefined) gave PLCg1 inh 11*, FAS TE block 13, H9c2 protect 9, PLC-beta3 inh 8, PLCgamma1 ctr -2 and PLCbeta3 conf 0.
Screening Cc1cc(NC(=O)CCl)nn1C returned PLCg1 inh 13*, FAS TE block -8, H9c2 protect 3, PLC-beta3 inh 3, PLCgamma1 ctr -6 and PLCbeta3 conf -3.
Clc1ccc(CNCCc2ccc3c(c2)OCO3)cc1 was read as PLCg1 inh 4, FAS TE block 4, H9c2 protect 3 and PLC-beta3 inh -3.
`Cc1ccc(OCC(=O)N2CCN(CC3CC4C=CC3C4)CC2)cc1` (centres undefined) gave PLCg1 inh 0, FAS TE block -7, H9c2 protect 2 and PLC-beta3 inh -1.
C=CCn1c(=O)c(C=Nc2cccc([N+](=O)[O-])c2)c(O)n(CCCC)c1=O was read as PLCg1 inh 0, FAS TE block 42, H9c2 protect 3 and PLC-beta3 inh -1.
`CCN1CCN(Cc2cccnc2)CC1` gave PLCg1 inh 9.7*, FAS TE block -8, H9c2 protect 11, PLC-beta3 inh 2, PLCgamma1 ctr -6 and PLCbeta3 conf -3.
`O=c1[nH]c(=O)n(Cc2ccco2)c(O)c1C=NCc1ccc2c(c1)OCO2` gave PLCg1 inh 9.7*, FAS TE block -5, H9c2 protect 10, PLC-beta3 inh 5, PLCgamma1 ctr -4 and PLCbeta3 conf -3.
Screening O=C(NC(Cc1ccccc1)P(=O)(O)Oc1ccccc1)OCc1ccccc1 (centres undefined) returned PLCg1 inh 4 and PLC-beta3 inh 1.
`O=C1NCN(c2ccccc2)C12CCN(C(c1ccccc1OC(F)(F)F)c1nnnn1C1CCCC1)CC2` (centres undefined) gave PLCg1 inh 11*, FAS TE block 10, H9c2 protect -3, PLC-beta3 inh 6, PLCgamma1 ctr -2 and PLCbeta3 conf -5.
Screening O=C(O)c1cc2ccccc2n1C1CCN(Cc2ccccc2)CC1 returned PLCg1 inh 1 and PLC-beta3 inh 1.
COC(=O)C1=C(c2cccc3c2S(=O)(=O)c2ccccc2-3)C[C@@H]2CC[C@H]1N2C(=O)N1CCOCC1 was read as PLCg1 inh 1, FAS TE block -4, H9c2 protect 5 and PLC-beta3 inh -1.
Screening FC(F)(F)c1ccc(CNCCc2ccc3c(c2)OCO3)cc1 returned PLCg1 inh 11*, FAS TE block 9, H9c2 protect 3, PLC-beta3 inh -4, PLCgamma1 ctr -2 and PLCbeta3 conf 1.
`O=C1CN=C(c2ccccc2)c2c(sc3c2CCCC3)N1` gave PLCg1 inh 11*, FAS TE block 2, H9c2 protect 33, PLC-beta3 inh -8, PLCgamma1 ctr 9 and PLCbeta3 conf -2.
For Cc1cccc(CSc2nc3c(cc2C#N)CN(C)CC3)c1 the results were PLCg1 inh -5, FAS TE block -5, H9c2 protect 6 and PLC-beta3 inh -2.
COc1ccc(CCn2c(O)c(C=Nc3ccccc3F)c(=O)[nH]c2=O)cc1OC was read as PLCg1 inh 1, FAS TE block -4, H9c2 protect -2 and PLC-beta3 inh -4.
CC12CC[C@H]3[C@@H](CCC4(O)C[C@H](O)CCC34/C=N/NC(=O)c3ccccc3O)C1(O)CCC2C1=CC(=O)OC1 (some centres undefined) was read as PLCg1 inh -4, FAS TE block -6, H9c2 protect 13 and PLC-beta3 inh -20.
